A number with no mark means an inactive call. Inconclusive results are not listed. Active and inactive are the calls of the source. Unless noted, calls follow the shape of the dose curve; as a rule, active = well fitted curve in the direction sought with a large enough effect in the repeat runs; inconclusive = weak or mixed curves; inactive = no such curve, though single readings can be large; an effect the other way counts as inactive or inconclusive.

Experiment [1] in a line: qHTS assay to identify small molecule agonists of the hypoxia (HIF-1) signaling pathway - cell viability counter screen (AID 1224844; calls by dose curve; also: nearly all actives have a fitted effect of over 50% in size; also: potency is read from the fitted curve at half-maximal effect). The procedure, abridged:
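Multiplexed with the HRE beta-lactamase assay, this viability read used CellTiter-Glo luminescence (30 min, RT) on HRE-bla ME-180 cells treated 17 hrs with compounds in 0.5% dialyzed FBS medium.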

The nature of experiment [2]: qHTS assay to identify small molecule agonists of H2AX (AID 1224845; active = well fitted activation curve with a large enough effect in the signal ratio in the repeat runs, not every such curve was filed as active; the % refers to the signal ratio; also: % is scaled to controls: 0 for no effect and ±100 for the full control effect). The procedure, abridged:
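Wild-type CHO-K1 cells, plated overnight, exposed 3hr at 37C to 15 concentrations (0.76% DMSO final). Lysed, then HTRF anti-pH2AX (S139) cryptate and anti-H2AX-d2 antibodies, 24 hr room temperature; 665/620 nm emission read.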
In general terms: Quantitative high-throughput screening tests each substance at several concentrations.

Experiment [3] can be described thus: qHTS assay to identify small molecule agonists of H2AX - cell viability counter screen (AID 1224847; calls by dose curve; also: top concentration of the series differs between compounds; % is scaled to controls: 0 for no effect and ±100 for the full control effect; nearly all actives have a fitted effect of over 30% in size). The procedure, abridged: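 For this counter screen, overnight-attached CHO-K1 cells received test compounds (15 concentrations, 0.76% DMSO final); 3 hr later at 37C, CellTiter-Glo reagent was added and luminescence recorded after 30 min at room temperature.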

The nature of experiment [4]: qHTS assay to identify small molecule antagonists of the estrogen related receptor (ERR) signaling pathway from Tox21 library (AID 1224848). Also: potency is read from the fitted curve at half-maximal effect; nearly all actives have a fitted effect of over 50% in size. The procedure, abridged:
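Luminescent reporter read-out (ONE-Glo) from NTP's ERR cell line after 18 h treatment at 37 C with DMSO-dissolved Tox21 compounds; cells pre-plated 6 h beforehand at 2,000 per well.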

The nature of experiment [5]: qHTS assay to identify small molecule agonists of the estrogen related receptor (ERR) signaling pathway from Tox21 library (AID 1224849; calls by dose curve; also: % is scaled to controls: 0 for no effect and ±100 for the full control effect; nearly all actives have a fitted effect of over 15% in size). The following applies: ERR reporter cell line, ONE-Glo luciferase, 18 h; at 92.4 µM (top of the series) unless noted. The procedure, abridged:
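Six hours post-seeding at 37 C/5% CO2, ERR cells receive DMSO-solubilised compounds; after 18 h at 37 C, ONE-Glo reagent is applied and luminescence recorded.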

The nature of experiment [6]: qHTS RealTime-Glo MT Cell Viability Assay in HepG2 cells - 24 hour (AID 1224867). Also: nearly all actives have a fitted effect of over 50% in size. Also: potency is read from the fitted curve at half-maximal effect. The procedure, abridged:
(§1)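 Cells + NanoLuc/prosubstrate dispensed (600 cells/well) → 5 h at 37 C/5% CO2 → compounds in DMSO transferred → 40 h incubation at 37 C, luminescence read at 0, 8, 16, 24, 32, 40 h.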

A short description of experiment [7]: A CellTox Green Cytotoxicity Assay to monitor cytotoxicity in HEK293 cells - 0 hour (AID 1224869). Also: % is scaled to controls: 0 for no effect and ±100 for the full control effect; nearly all actives have a fitted effect of over 50% in size. The procedure, abridged:
(§2)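 Seeding of HEK293 cells together with cytotoxicity dye preceded a 5 h incubation at 37 C/5% CO2. Test compounds in DMSO were then added and fluorescence monitored across 40 h.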

Experiment [8] in a line: qHTS RealTime-Glo MT Cell Viability Assay in HepG2 cells - 40 hour (AID 1224870). Also: nearly all actives have a fitted effect of over 50% in size. Also: potency is read from the fitted curve at half-maximal effect. The procedure, abridged:
(§3)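 HepG2 cells (600/well) mixed with RealTime-Glo MT reagent, settled 5 h at 37 C/5% CO2 before compound addition. Nonlytic NanoLuc luminescence from viable-cell prosubstrate reduction read repeatedly during 40 h treatment at 37 C.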

Experiment [9] in a line: A CellTox Green Cytotoxicity Assay to monitor cytotoxicity in HEK293 cells - 40 hour (AID 1224871). Also: nearly all actives have a fitted effect of over 45% in size. Also: potency is read from the fitted curve at half-maximal effect. The procedure, abridged: as §2
Experiment [10] in a line: qHTS RealTime-Glo MT Cell Viability Assay in HEK293 cells - 16 hour (AID 1224872). The procedure, abridged:
(§4)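 Tox21 10K qHTS, HEK293, 600 cells/well, RealTime-Glo reagent co-dispensed with cells; 5 h preincubation, compound by pintool, 37 C, luminescence at 0–40 h.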

Experiment [11] can be described thus: qHTS RealTime-Glo MT Cell Viability Assay in HepG2 cells - 8 hour (AID 1224873). Also: nearly all actives have a fitted effect of over 55% in size. Also: potency is read from the fitted curve at half-maximal effect. The procedure, abridged:
as §3

A short description of experiment [12]: A CellTox Green Cytotoxicity Assay to monitor cytotoxicity in HEK293 cells - 24 hour (AID 1224875). Also: nearly all actives have a fitted effect of over 45% in size. Also: potency is read from the fitted curve at half-maximal effect. As to activity change: % is scaled to controls: 0 for no effect and ±100 for the full control effect. The procedure, abridged:
as §2

Experiment [13] in a line: A CellTox Green Cytotoxicity Assay to monitor cytotoxicity in HepG2 cells - 16 hour (AID 1224876). Also: nearly all actives have a fitted effect of over 45% in size. Also: potency is read from the fitted curve at half-maximal effect. The procedure, abridged:
(§5)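 Nonlytic assay: viable cells exclude the dye, so fluorescence scales with cell death. HepG2 at 600 cells/well, compounds added after 5 h, signal read across 40 h.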

A short description of experiment [14]: qHTS RealTime-Glo MT Cell Viability Assay in HepG2 cells - 32 hour (AID 1224877). Also: nearly all actives have a fitted effect of over 55% in size. Also: potency is read from the fitted curve at half-maximal effect. The procedure, abridged:
as §1

Experiment [15] can be described thus: A CellTox Green Cytotoxicity Assay to monitor cytotoxicity in HepG2 cells - 24 hour (AID 1224878). Also: nearly all actives have a fitted effect of over 45% in size. Also: potency is read from the fitted curve at half-maximal effect. As to Cytotoxicity: % is scaled to controls: 0 for no effect and ±100 for the full control effect. The procedure, abridged:
as §5

Experiment [16] is described as follows: A CellTox Green Cytotoxicity Assay to monitor cytotoxicity in HepG2 cells - 40 hour (AID 1224879). Also: nearly all actives have a fitted effect of over 40% in size. Also: potency is read from the fitted curve at half-maximal effect. The procedure, abridged:
as §5

A short description of experiment [17]: qHTS RealTime-Glo MT Cell Viability Assay in HEK293 cells - 0 hour (AID 1224880). The procedure, abridged:
(§6)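 Tox21 screen in HEK293 using RealTime-Glo MT chemistry, with cells and reagent co-dispensed. Luminescence proportional to viable cell number was captured at intervals during 40 h compound exposure at 37 C.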

Experiment [18] is described as follows: qHTS RealTime-Glo MT Cell Viability Assay in HEK293 cells - 40 hour (AID 1224874). Also: nearly all actives have a fitted effect of over 50% in size. Also: potency is read from the fitted curve at half-maximal effect. As to max response: % is scaled to controls: 0 for no effect and ±100 for the full control effect. The note with it: RealTime-Glo luminescence; max response: hits give low values. The procedure, abridged: as §6
Experiment [19] is described as follows: qHTS RealTime-Glo MT Cell Viability Assay in HEK293 cells - 32 hour (AID 1224868). The procedure, abridged:
as §4

As for `COc1ccc([C@@H]2Sc3ccccc3N(CCN(C)C)C(=O)[C@@H]2OC(C)=O)cc1`, the Potency was 21.3 µM (active) in experiment [1] and 16.8 µM (active) in [4]. Moreover, the Potency entry in experiment [2], in [3], in [6], in experiment [7], in [8] and in experiment [9] was “inactive” throughout. Moreover, the Potency entry in [10], in [11], in [12], in [13], in [14] and in experiment [15] was “inactive” each time. Besides, the Potency entry in experiment [16] and in experiment [17] was “inactive” in each case. Moreover, the activity change, positive = activation in experiment [5] is -33.7% [at 42.5 µM].

As to `CC[C@@H]1C[C@H](N(Cc2cc(C(F)(F)F)cc(C(F)(F)F)c2)C(C)=O)c2cc(C(F)(F)F)ccc2N1C(=O)OC(C)C`, the Potency result in experiment [1], in experiment [2], in [3], in experiment [6], in experiment [7] and in experiment [9] was “inactive” each time. The Potency entry in [10], in [11], in experiment [13], in [14], in experiment [15] and in [16] was “inactive” in each case. Also, the Potency entry in [17] is “inactive”. Further, in experiment [18], the max response is -22.8%.

For `Cc1ncsc1CCO`, the Potency result in [1], in experiment [2], in experiment [3], in [6], in experiment [19] and in experiment [7] was “inactive” throughout. For the same molecule, the Potency entry in experiment [8], in experiment [9], in [10], in experiment [11], in experiment [12] and in experiment [13] was “inactive” each time. Moreover, the Potency entry in [14], in [15], in [16] and in experiment [17] was “inactive” throughout. Also, in experiment [18], the max response was 14.2%.

Regarding `NCCCOCCOCCOCCCN`, the Potency in experiment [1] is 15.5 µM (active). Moreover, the Potency entry in [2], in experiment [3], in [6], in [19], in [7] and in experiment [8] was “inactive” in each case. For the same molecule, the Potency result in experiment [9], in experiment [10], in [11], in [12], in experiment [14] and in [15] was “inactive” in each case. Also, the Potency entry in experiment [16] was “inactive”. The max response in [18] is -18%.

Consider `CC1CCc2cc(F)cc3c(=O)c(C(=O)O)cn1c23` (stereo not given), for which the Potency result in experiment [1], in experiment [2], in experiment [3], in experiment [6], in [19] and in experiment [7] was “inactive” throughout. The Potency entry in experiment [8], in experiment [9], in experiment [10], in [11], in experiment [12] and in experiment [14] was “inactive” in each case. Further, the Potency result in [15], in [16] and in [17] was “inactive” each time. In experiment [18], the max response was 7.68%.

Regarding `CNCC[C@@H](Oc1ccccc1C)c1ccccc1`, the Potency result in [1], in experiment [2], in [3], in experiment [6], in [19] and in experiment [7] was “inactive” each time. Besides, the Potency result in experiment [8], in experiment [9], in experiment [10], in experiment [11], in experiment [12] and in [14] was “inactive” throughout. Further, the Potency result in [15] and in experiment [16] was “inactive” each time. Also, the activity change, positive = activation in experiment [5] was -15.2% [at 42.5 µM]. Further, in [18], the max response was -5.29%.

As for `N[C@H]1C(O)O[C@H](CO)[C@H](O)[C@@H]1O` (stereo not given in full), the Potency result in [1], in experiment [2], in [6], in experiment [19], in [7] and in [8] was “inactive” each time. The Potency entry in [9], in experiment [10], in experiment [11], in experiment [14], in [15] and in experiment [16] was “inactive” each time. Besides, the Potency entry in experiment [17] is “inactive”. Moreover, the activity change, positive = activation in [5] was 1.03%. In [18], the max response was 9.12%.

For the molecule `NC(N)=NN=C(/C=C/c1ccc([N+](=O)[O-])o1)/C=C/c1ccc([N+](=O)[O-])o1`, the Potency in experiment [1] was 8.49 µM (active); in experiment [4] it was 2.66 µM (active); in experiment [6], 1.69 µM (active); in experiment [8] it was 1.51 µM (active); in experiment [9], 8.49 µM (active); in experiment [11] it was 4.25 µM (active). For the same molecule, the Potency is 0.848 µM (active) in experiment [18]; 10.7 µM (active) in experiment [12]; 3.79 µM (active) in experiment [13]; 1.51 µM (active) in [14]; 2.13 µM (active) in [15]; 1.69 µM (active) in experiment [16]. In addition, the Potency result in [2] and in experiment [7] was “inactive” throughout. Also, in experiment [5], the activity change, positive = activation is -66.8% [at 42.5 µM].

The values are drawn from PubChem BioAssay (Tox21).
